MEX-5 binding: C. elegans MEX-5 TCR-2 RNA binding activity. MEX-5/FITC-TCR2 RNA binding, fluorescence polarization; active compounds read low. 300,000 compounds, 0.38% hits. activity score (negative = inhibition of binding), % at 10 µM;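 active = inhibition past about -25% in most replicates, and total fluorescence under double the plate's negative control median, limit read from the data; inconclusive = replicates evenly split on the limit, or fluorescence at least double controls; inactive = too little inhibition in most replicates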
PABP1 MLLE inh: blocks PAM2 peptide binding to the PABP1 MLLE domain; P11940; 360,000 compounds, 0.36% hits; GST-MLLE / FITC-PAM2 fluorescence polarization; inhibition, % at 20 µM; AID 588489; in the data active = inhibition above about 35%, passing the limit was not always enough
EBV gp42 block: blocks Epstein-Barr virus glycoprotein 42 binding. Q1HVG2. Fluorescence polarization binding assay, mP read-out. inhibition, % (tested at 21.74 µM). 220,000 compounds, 0.42% hits. AID 1085; in the data active = inhibition above about 50%
eIF4H inh: inhibitors of RNA binding by human eIF4H | Q15056 | eIF4H fluorescence polarization binding assay | inhibition, % at 35 µM | 290,000 compounds, 0.94% hits | AID 2012;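 note: calls also rest on retests at 20 µM and on dose response follow-up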
PABP polyA inh: blocks human PABP binding to poly(A) RNA; calls only at 35 µM; P11940; fluorescence polarization; 290,000 compounds, 1% hits;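 note: calls also rest on retests at 20 µM and on dose response follow-up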
A number is an active result; – = inactive; ? = inconclusive; · = no result shown; + = active, no number. Rows were chosen to be rich in hits. Some 1.8% of all compounds tested hit in one or more screens of this group. Unless noted, the rule behind the calls is not given here.

SMILES | MEX-5 binding | PABP1 MLLE inh | EBV gp42 block | eIF4H inh | PABP polyA inh
Cc1ccc(-n2c(C)cc(/C([O-])=C(/C(=S)Nc3ccc(F)c(Cl)c3)[n+]3ccccc3)c2C)cc1 | – | – | – | – | –
NS(=O)(=O)c1ccc(N=Nc2c(O)c(C(=O)O)cc3ccccc23)cc1 | – | – | – | – | –
COC(=O)CCC(=O)Nc1c(C)n(C)n(-c2ccccc2)c1=O | – | – | – | – | –
Cc1ccnc(SC2CC(=O)N(c3ccc([N+](=O)[O-])cc3)C2=O)n1 (stereo not drawn) | – | 39 | · | – | –
Cc1ccc2nc3sc(C(=O)N4CCOCC4)c(N)c3cc2c1 | -44 | – | – | – | –
CC(C)OC(=O)c1c2nc3ccccc3nc2n2c1[nH]c(=O)c1ccccc12 | – | · | – | 52.6 | +
Nc1nc(-c2ccccn2)nc(N)c1Cc1ccccc1F | – | – | – | – | –
CCN(CC)S(=O)(=O)c1ccc(C)c(NC(=S)Nc2cccc(S(=O)(=O)N3CCCCCC3)c2)c1 | – | 37 | – | – | –
CCn1c(Cc2ccccc2)nnc1SCC(=O)Nc1nc2ccccc2s1 | – | – | – | – | –
O=C(N=Nc1c(O)[nH]c2ccccc12)c1cc(-c2ccc(F)cc2)n[nH]1 | – | – | 61.5 | – | –
O=C1NC(=S)N/C1=C/c1ccc2c(c1)OCO2 | – | – | · | – | +
Cc1[nH]c(=O)[nH]c(=O)c1S(=O)(=O)N1CCN(c2ccccc2F)CC1 | – | – | 61 | – | –
CCOC(=O)c1c(C)[nH]c(C(=O)OCC(=O)NCc2ccco2)c1C | · | – | · | · | ·
Cc1cc(C)nc(S/C=C/C(=O)c2ccccc2F)n1 | – | 42.0 | – | – | –
O=C1CC(=O)Nc2cc(S(=O)(=O)N3CCN(c4ccc([N+](=O)[O-])cc4)CC3)ccc2N1 | – | – | · | 70.0 | –
CCc1n(CC(O)COCC2CC=CCC2)c2ccccc2[n+]1C (stereo not drawn) | – | – | – | – | –
COC(=O)[C@H]1C[C@H](OC(=O)NCc2ccco2)[C@@]2(O)CN(S(=O)(=O)c3ccc(C)cc3)CC2[C@H]1C(=O)OC (stereo partly drawn) | · | – | · | · | ·
CN(C)c1ccc(N=Nc2ccc(S(N)(=O)=O)cc2)cc1 | – | – | · | – | –
CC1(OC(=O)C2CCCC2)C(=O)C=C2C=C(c3ccsc3)N(CCN3CCOCC3)C=C2C1=O (stereo not drawn) | – | · | – | – | +
O=C(CCCN1C(=O)c2ccccc2C1=O)Nc1nnc(C2CC2)s1 | – | – | – | + | +
O=c1[nH]n(-c2ncnc3c2cnn3-c2ccccc2)c(=O)c2ccccc12 | -38.6 | – | – | – | –
O=C1CC(c2ccccc2)c2ccccc21 (stereo not drawn) | – | – | – | – | –
CC(=O)c1c(NC(=O)c2ccccc2)[nH]c(-c2ccccc2)nc1=S | – | 39 | – | – | –
C=CCOc1ccccc1C1C2=C(CC(C)(C)CC2=O)Nc2c1c(=O)n(C)c(=O)n2C (stereo not drawn) | – | – | – | – | –
COc1ccc(Cn2c(-c3ccco3)nc3oc4cc(OC)ccc4c(=O)c3c2=O)cc1 | – | – | – | – | –
SMILES | MEX-5 binding | PABP1 MLLE inh | EBV gp42 block | eIF4H inh | PABP polyA inh
COc1cc(C(c2c(C)[nH][nH]c2=O)c2c(C)[nH][nH]c2=O)cc([N+](=O)[O-])c1O | -80.5 | – | – | – | –
Cc1ccc(S(=O)(=O)Nc2ccc3cn[nH]c3c2)cc1 | · | – | · | · | ·
Cc1nc(SCC(=O)Nc2ccccn2)n[nH]1 | – | – | – | – | –
NC(=O)CSCc1nc2ccccc2s1 | – | – | – | 54.7 | +
COc1ccc(C(=O)Nc2cccc(-c3cc4ccccc4oc3=O)c2)cc1[N+](=O)[O-] | · | – | 58.4 | – | –
COc1ccc(OCC(=O)Nc2cccc3ncccc23)cc1 | – | – | – | – | –
CC(C)[N+](C)(C)CC(O)CN(c1ccccc1)c1ccccc1 (stereo not drawn) | – | – | – | – | +
O=C1C(=Cc2cccn2-c2ccccc2)C(=O)c2ccccc21 | ? | – | – | ? | –
Cc1onc(-c2ccccc2Cl)c1C(=O)NCc1ccco1 | – | – | – | 95 | +
CCCn1c(SCC(=O)NC(=O)NCc2ccccc2)n[nH]c1=O | · | – | · | · | ·
COC(=O)[C@@H](NC(=O)Nc1ccc(S(N)(=O)=O)cc1)C(C)C | – | – | – | – | –
COc1cc(/C=N\NC(=O)c2ccc(-c3ccccc3)cc2)ccc1OCC(N)=O | – | – | · | – | –
O=C(NN=Cc1ccc(Cl)cc1Cl)C1CC1 | · | – | · | · | ·
Cc1ccc(C(C)C)cc1-n1nnc(-c2cccc(Cc3ccc4ccccc4c3)c2)c1C(C)O (stereo not drawn) | · | – | · | · | ·

From PubChem
